The results in this text go back to PubChem BioAssay (NCI).

SMILES strings stand for the structures. Compounds without any hit were thinned out: in the full panel of roughly 83,000, 20% have a hit.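 Method: cells in 96-well plates; compound added at one concentration; 48 h incubation; percent growth measured; values under 10 scored active.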 A number with no mark means an inactive call. Active and inactive are the calls of the source.

Common to all, as to experiment: NCI-60 one-dose screen, 48 h (100 = growth as untreated, 0 = no growth, -100 = all killed)
What all share (conditions): 10 µM unless noted

For assay [1], the system named is SK-MEL-2 melanoma.
Assay [2] deals with EKVX NSCLC.
Assay [3] relates to SN12C renal.
Assay [4] has as its system UO-31 renal.
Assay [5] deals with TK-10 renal.
For assay [6], the system named is ACHN renal.
For assay [7], the system named is CAKI-1 renal.
Assay [8] has as its system A498 renal.
Assay [9] relates to CCRF-CEM leukemia.
In assay [10] the test system is MOLT-4 leukemia.
Assay [11] deals with SR leukemia.
Assay [12] concerns RPMI-8226 leukemia.
Assay [13] concerns OVCAR-8 ovarian.
Assay [14] concerns OVCAR-5 ovarian.
Assay [15] relates to OVCAR-4 ovarian.
The subject of assay [16] is SK-OV-3 ovarian.
Assay [17] concerns IGROV1 ovarian.
The test system of assay [18] is OVCAR-3 ovarian.
For assay [19], the system named is HS 578T breast.
The subject of assay [20] is NCI/ADR-RES ovarian.

As to `O=C(NNC(=O)c1nc2cc(F)ccc2n2cccc12)c1cnccn1`, the growth was 67.1% in assay [1]; 29.2% in assay [2]; 40.2% in assay [3]; 33.3% in [4]; 62.7% in [5]; 26% in assay [6]. Moreover, the growth in assay [7] was 27.9%; in assay [8], 19.9%; in [9], 17.1%; in assay [10] it was 15%; in [11] it was 21.4%; in assay [12], 41.3%. In addition, the growth was 24.2% in assay [13]; 68.3% in assay [14]; 28.4% in [15]; 42.1% in assay [16]; 35.6% in [17]; 30% in assay [18]. Further, the growth in assay [19] is 67.8%; in [20] it was 20.8%.
In the case of `CC(C)(C)n1cc(-c2ccnc(NCCCNS(=O)(=O)c3ccc(C(F)(F)F)cc3)c2)c(-c2cccc(F)c2)n1`, the growth in [1] is 93.6%; in assay [2], 78.7%; in [3], 82.8%; in assay [4] it was 78%; in assay [5], 108%; in [6], 85.7%. For the same compound, the growth in assay [7] was 90.3%; in [8], 92.5%; in assay [9], 73.8%; in assay [10] it was 65.3%; in [11], 25.2%; in [12], 55.9%. Further, the growth is 83.1% in [13]; 85.4% in assay [14]; 99.7% in assay [15]; 94.2% in [16]; 84.1% in assay [17]; 95% in [18]. In addition, the growth was 95% in [19] and 76.5% in assay [20].
Take `Cn1cc(-c2nn3cc(-c4cccs4)nc3s2)c2cc(F)ccc21`: the growth in assay [1] is 35%; in assay [2] it was 47.7%; in [3], 36%; in [4] it was 35.8%; in assay [5], 53.7%; in assay [6], 43.5%. Besides, the growth is 27.8% in assay [7]; 7.55% (active) in assay [8]; 21.9% in [9]; 22.3% in assay [10]; 11.8% in assay [11]; 31.2% in assay [12]. The growth in assay [13] is 51.4%; in assay [14], 42.7%; in assay [15], 60.5%; in [16] it was 44.9%; in assay [17], 35.3%; in assay [18] it was 5.2% (active). The growth in [19] was 1.66% (active); in assay [20] it was 21.1%.
With `CCN1C(=O)N(CC)C2C1NN=c1s/c(=C\c3ccc(C(F)(F)F)cc3)c(=O)n12` (stereo not given), the growth in assay [1] is 56.1%; in assay [2] it was 48.5%; in [3], 24.2%; in assay [4], 34.3%; in [5], 59.7%; in assay [6], 27.6%. Moreover, the growth in [7] is 25.9%; in assay [8], 8.73% (active); in assay [9], 5.13% (active); in assay [10], 10.9%; in [11], 12.2%; in assay [12], 9.95% (active). Further, the growth in assay [13] is -2.79% (active); in assay [14] it was 26.7%; in assay [15], 46%; in assay [16], 36.5%; in assay [17], 18.7%; in [18], 3.24% (active). Also, the growth in assay [19] was 18.4%; in [20] it was 2.84% (active).
`Cc1nc2c(=O)nc3s/c(=C\c4ccco4)c(=O)n3c2nc1C`: the growth in [1] is 109%; in [2] it was 91.8%; in assay [3], 97.8%; in assay [4], 73.1%; in assay [5], 92.9%; in assay [6], 99.2%. Further, the growth is 88.4% in [7]; 50.9% in assay [8]; 108% in assay [9]; 106% in [10]; 94.2% in [11]; 116% in assay [12]. The growth in assay [13] was 96.1%; in [14] it was 101%; in [15] it was 101%; in assay [16] it was 102%; in assay [17] it was 93.4%; in [18], 105%. The growth is -95.1% (active) in [19] and 93.5% in assay [20].
With `CCN1CCN(CCNc2nccc(-c3c(-c4ccc(F)c(OC)c4)nc4sccn34)n2)S1(=O)=O`, the growth in assay [1] is 37.7%; in [2], 88.5%; in assay [3], 70.8%; in assay [4] it was 86.9%; in assay [5], 118%; in assay [6], 59.6%. The growth in assay [7] is 77.5%; in assay [8], 102%; in assay [9] it was 59.5%; in [10] it was 81.8%; in [11], 45.3%; in assay [12], 68.7%. Moreover, the growth was 77.2% in assay [13]; 114% in assay [14]; 92% in assay [15]; 87.5% in assay [16]; 74.4% in [17]; 85.5% in [18]. The growth in [19] is 77.7%; in assay [20] it was 103%.
As for `COc1cccc(NCc2nnc(Nc3ccc(Cl)cc3)c3ccccc23)c1`, the growth in assay [1] was -34.4% (active); in assay [2], -0.284% (active); in [3], 14.5%; in [4], -42.5% (active); in assay [5] it was -40.9% (active); in [6] it was -5.35% (active). Moreover, the growth is 9.01% (active) in assay [7]; -26.8% (active) in assay [8]; -4.42% (active) in [9]; -27.2% (active) in assay [10]; -24.5% (active) in assay [11]; -28.1% (active) in assay [12]. The growth is 3.02% (active) in assay [13]; 8.44% (active) in assay [14]; 17.2% in [15]; -11.9% (active) in assay [16]; 1.51% (active) in [17]; -53.6% (active) in [18]. The growth was 0.542% (active) in assay [19] and -5.42% (active) in assay [20].
As to `Cc1ccc(S(=O)(=O)c2nc(-c3ccccc3)oc2Sc2nc3ccccc3s2)cc1`, the growth was 88.6% in assay [1]; 97.1% in [2]; 61.4% in [3]; 64.3% in assay [4]; 111% in assay [5]; 96.8% in assay [6]. The growth in assay [7] was 91.5%; in assay [8] it was 80.4%; in assay [9], 23.6%; in assay [10], 12.3%; in assay [11] it was 15.5%; in [12], 56.7%. Moreover, the growth is 60% in [13]; 124% in [14]; 55.5% in assay [15]; 116% in assay [16]; 80% in assay [17]; 77.9% in [18]. In addition, the growth in [19] is 101%; in [20], 70.7%.
